The text below walks through data of PubChem BioAssay (Tox21).

Test [1] has as its target Acetylcholinesterase (Homo sapiens) (UniProt P22303). Nature of the test: Acetylcholinesterase (AChE) small molecule antagonists: colormetric cell-based qHTS assay (AID 1347395). Also: nearly all actives have a fitted effect of over 30% in size. Also: potency is read from the fitted curve at half-maximal effect. Summed up: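 SH-SY5Y cells; cpd 30 min 37 C; + DTNB/acetylthiocholine, 90 min 37 C; colorimetric thiocholine read; qHTS.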
(In general: In qHTS, concentration-response curves come from the screen itself.)

The target is the same in test [2]. Nature of the test: Acetylcholinesterase (AChE) small molecule antagonists: enzyme-based qHTS assay (AID 1347397). Also: nearly all actives have a fitted effect of over 55% in size. The settings on record: Potency: AChE enzyme activity inhibition; outcome: AChE enzyme activity inhibition. Summed up: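 Absorbance-based detection of thiocholine with DTNB served as the read-out. Recombinant human AChE was exposed to compound for 30 min at RT before a 10 min RT incubation with acetylthiocholine.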

The target is the same in test [3]. Nature of the test: Acetylcholinesterase (AChE) small molecule antagonists: fluorescence cell-based qHTS assay (AID 1347398). Also: nearly all actives have a fitted effect of over 50% in size. Conditions: Potency: AChE activity; outcome: AChE activity. The procedure, abridged: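 Fluorimetric cell-based assay: intact SH-SY5Y cells, 30 min compound preincubation at 37 C, acetylthiocholine substrate with thiol probe Thiolite Green, 40 min RT development, fluorescence 490/520 nm.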

Test [4] shares this target. Nature of the test: Acetylcholinesterase (AChE) small molecule antagonists: enzyme-based qHTS assay with human liver microsomes (AID 1347399). Also: nearly all actives have a fitted effect of over 60% in size. The settings on record: Potency: qHTS inhibition; outcome: qHTS inhibition. The procedure, abridged: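 Recombinant human AChE (50 mU/mL in the enzyme mix) and human liver microsomes (0.25 mg/mL final) were preincubated with compound and NADPH (0.25 mg/mL final) for 30 min at 37 C. Acetylthiocholine/DTNB was then added; thiocholine was read colorimetrically after 10 min at room temperature.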

Results filed as inconclusive are left out. Some structures have more than one record in an assay (separate samples or runs), and their calls can disagree. Calls of active or inactive are those of the source. Calls follow the shape of the full dose curve.

Chain of Acetylcholinesterase (Homo sapiens) (P22303 whole entry, looked up): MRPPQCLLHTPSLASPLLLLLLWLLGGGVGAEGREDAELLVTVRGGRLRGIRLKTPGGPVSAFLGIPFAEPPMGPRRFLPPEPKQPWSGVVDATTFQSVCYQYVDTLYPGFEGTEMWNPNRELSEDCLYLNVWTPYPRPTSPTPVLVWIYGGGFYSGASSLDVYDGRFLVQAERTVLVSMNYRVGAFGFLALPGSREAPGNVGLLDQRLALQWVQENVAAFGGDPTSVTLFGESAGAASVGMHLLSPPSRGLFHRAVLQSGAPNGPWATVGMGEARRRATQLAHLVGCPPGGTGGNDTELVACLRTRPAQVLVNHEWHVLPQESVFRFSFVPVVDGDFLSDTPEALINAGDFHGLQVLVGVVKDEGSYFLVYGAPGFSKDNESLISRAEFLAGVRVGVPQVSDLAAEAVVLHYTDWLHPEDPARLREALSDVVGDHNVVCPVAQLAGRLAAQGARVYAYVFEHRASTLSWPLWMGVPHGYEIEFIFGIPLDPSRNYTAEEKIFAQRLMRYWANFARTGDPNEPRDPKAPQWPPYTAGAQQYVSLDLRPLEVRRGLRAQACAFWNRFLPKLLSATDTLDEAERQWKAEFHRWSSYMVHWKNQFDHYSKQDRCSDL

As to `C=C(C)C(=O)NCCC[N+](C)(C)C`, the Potency result in test [1], in test [2], in test [3] and in test [4] was “inactive” each time.
With `CCCCCCCCCCl`, the Potency result in test [1], in test [2], in test [3] and in test [4] was “inactive” in each case.
`CC(=O)OC(C)(C)C1CC=C(C)CC1` (stereo not given): the Potency result in test [1], in test [2], in test [3] and in test [4] was “inactive” throughout.
Take `CCC(C)(O)CCCC(C)C` (stereo not given): the Potency result in test [1], in test [2], in test [3] and in test [4] was “inactive” each time.
Turning to `CC(CO)c1ccccc1` (stereo not given), the Potency result in test [1], in test [2], in test [3] and in test [4] was “inactive” each time.
`CC(C(=O)O)c1ccc(/C=C2\CCCCC2=O)cc1` (stereo not given): the Potency result in test [1], in test [2], in test [3] and in test [4] was “inactive” throughout.
In the case of `O=C1OC(=O)c2cc(-c3ccc4c(c3)C(=O)OC4=O)ccc21`, the Potency result in test [1], in test [2], in test [3] and in test [4] was “inactive” throughout.
Turning to `O=C(O)Cc1ccc2c(c1)C(=O)c1ccccc1CO2`, the Potency result in test [1], in test [2], in test [3] and in test [4] was “inactive” each time.
For the compound `CCCCOC(=O)CO`, the Potency entry in test [1], in test [2], in test [3] and in test [4] was “inactive” throughout.
For `COc1ccc2cc1Oc1cc3c(cc1OC)CC[N+](C)(C)[C@H]3Cc1ccc(cc1)Oc1c(OC)c(OC)cc3c1[C@@H](C2)[N+](C)(C)CC3`, the Potency entry in test [1], in test [2], in test [3] and in test [4] was “inactive” throughout.
For the compound `NCCc1ccn[nH]1`, the Potency entry in test [1], in test [2], in test [3] and in test [4] was “inactive” each time.
Take `CCCCC(=O)O`: the Potency result in test [1], in test [2], in test [3] and in test [4] was “inactive” each time.
Consider `CCCCCCCOC(C)=O`, for which the Potency entry in test [1], in test [2], in test [3] and in test [4] was “inactive” each time.
In the case of `O=C(CS)Nc1ccccc1`, the Potency entry in test [1], in test [2], in test [3] and in test [4] was “inactive” in each case.
In the case of `COc1ccc(S(=O)(=O)Nc2nnc(CC(C)C)s2)cc1`, the Potency entry in test [1], in test [2], in test [3] and in test [4] was “inactive” in each case.
Consider `CCCSSCCC`, for which the Potency result in test [1], in test [2], in test [3] and in test [4] was “inactive” throughout.
Regarding `Nc1ccc(Cl)c(N)c1`, the Potency result in test [1], in test [2], in test [3] and in test [4] was “inactive” in each case.
For the compound `O=c1[nH]cnc2[nH]ncc12`, the Potency entry in test [1], in test [2], in test [3] and in test [4] was “inactive” each time.
As to `O=C(O)c1ccc([N+](=O)[O-])cc1`, the Potency result in test [1], in test [2], in test [3] and in test [4] was “inactive” each time.
With `CCC(=O)O[C@]1(C(=O)CCl)[C@@H](C)C[C@H]2[C@@H]3CCC4=CC(=O)C=C[C@]4(C)[C@@]3(F)[C@@H](O)C[C@@]21C`, the Potency result in test [1], in test [2], in test [3] and in test [4] was “inactive” each time.
For the compound `CC(=O)Nc1ccc(C)c(Cl)c1`, the Potency entry in test [1], in test [2], in test [3] and in test [4] was “inactive” in each case.
In the case of `COCCOCC(OC)OC`, the Potency entry in test [1], in test [2], in test [3] and in test [4] was “inactive” in each case.
Regarding `CC(C)c1cccc(C(C)C)c1`, the Potency entry in test [1], in test [2], in test [3] and in test [4] was “inactive” throughout.
As for `c1ccc(CC2=NCCN2)cc1`, the Potency result in test [1], in test [2], in test [3] and in test [4] was “inactive” each time.
`O=Cc1ccc(O)c(O)c1O`: the Potency result in test [1], in test [2], in test [3] and in test [4] was “inactive” throughout.
`Cn1cnc2c(F)c(Nc3ccc(Br)cc3Cl)c(C(=O)NOCCO)cc21`: the Potency result in test [1], in test [2], in test [3] and in test [4] was “inactive” in each case.
With `C=CC(=O)OCCOCCOC(=O)C=C`, the Potency result in test [1], in test [2], in test [3] and in test [4] was “inactive” in each case.
For the compound `C=C[Si](OC(C)=O)(OC(C)=O)OC(C)=O`, the Potency result in test [1], in test [2], in test [3] and in test [4] was “inactive” each time.
Take `CCCCC(C)C(=O)O` (stereo not given): the Potency result in test [1], in test [2], in test [3] and in test [4] was “inactive” in each case.
In the case of `CC(C)(N)CO`, the Potency result in test [1], in test [2], in test [3] and in test [4] was “inactive” throughout.
On to `Cc1nc2ccccc2c(=O)o1`, for which the Potency result in test [1], in test [2], in test [3] and in test [4] was “inactive” each time.
As for `C#C[C@]1(O)CC[C@H]2[C@@H]3CCc4cc(O)ccc4[C@H]3CC[C@@]21C`, the Potency entry in test [1], in test [2], in test [3] and in test [4] was “inactive” in each case.
With `Oc1ccc(-c2ccccc2)c(Cl)c1`, the Potency entry in test [1], in test [2], in test [3] and in test [4] was “inactive” throughout.
For `CCCCOCCOCCSC#N`, the Potency result in test [1], in test [2], in test [3] and in test [4] was “inactive” each time.
Turning to `c1ccc(SCCSc2ccccc2)cc1`, the Potency result in test [1], in test [2], in test [3] and in test [4] was “inactive” throughout.
Turning to `CC1=C(O)C(=O)CO1`, the Potency entry in test [1], in test [2], in test [3] and in test [4] was “inactive” each time.
With `COc1cc(C(=O)OC(COCCC(C)C)CN2CCOCC2)cc(OC)c1OC` (stereo not given), the Potency entry in test [1], in test [2], in test [3] and in test [4] was “inactive” throughout.
For `CC(C(=O)O)c1ccc(-c2ccccc2)c(F)c1` (stereo not given), the Potency result in test [1], in test [2], in test [3] and in test [4] was “inactive” throughout.
With `Nc1cc([N+](=O)[O-])ccc1C(=O)O`, the Potency entry in test [1], in test [2], in test [3] and in test [4] was “inactive” each time.
Take `CCC(=O)O[C@@H]1C[C@H]2CC[C@]1(C)C2(C)C`: the Potency result in test [1], in test [2], in test [3] and in test [4] was “inactive” in each case.
Regarding `CC(=O)OC(C)(C)C`, the Potency entry in test [1], in test [2], in test [3] and in test [4] was “inactive” throughout.
`CCC/C=C(\C=O)CC`: the Potency entry in test [1], in test [2], in test [3] and in test [4] was “inactive” each time.
As to `CC(=O)OC1CC(C)OC(C)O1` (stereo not given), the Potency result in test [1], in test [2], in test [3] and in test [4] was “inactive” throughout.
`CCCCCCCCCC=O`: the Potency entry in test [1], in test [2], in test [3] and in test [4] was “inactive” throughout.
For `O=C(Oc1ccccc1)c1ccc(O)cc1`, the Potency result in test [1], in test [2], in test [3] and in test [4] was “inactive” in each case.
`O=C(O)COC(=O)Cc1ccccc1Nc1c(Cl)cccc1Cl`: the Potency entry in test [1], in test [2], in test [3] and in test [4] was “inactive” each time.
For the compound `OCc1ccccc1`, the Potency in test [1] is 39.4 µM (active) and inactive. The Potency result in test [2], in test [3] and in test [4] was “inactive” throughout.
Regarding `COc1ccc(O)cc1`, the Potency result in test [1], in test [2], in test [3] and in test [4] was “inactive” each time.
Consider `CC(C)[C@H](N)C(=O)OCCOCn1cnc2c(=O)[nH]c(N)nc21`, for which the Potency result in test [1], in test [2], in test [3] and in test [4] was “inactive” each time.
With `CC1=C(C)C(=O)C(C(CCCCCC(=O)O)c2ccccc2)=C(C)C1=O` (stereo not given), the Potency result in test [1], in test [2], in test [3] and in test [4] was “inactive” each time.
Regarding `O=C(O)CCCCC(=O)O`, the Potency entry in test [1], in test [2], in test [3] and in test [4] was “inactive” in each case.
As for `COC(=O)c1ccc(C=O)cc1`, the Potency result in test [1], in test [2], in test [3] and in test [4] was “inactive” in each case.
As to `COc1nc(C)nc(N)n1`, the Potency entry in test [1], in test [2], in test [3] and in test [4] was “inactive” each time.
In the case of `N#Cc1ccccc1`, the Potency result in test [1], in test [2], in test [3] and in test [4] was “inactive” each time.
Regarding `O=c1c(-c2ccc(O)cc2)coc2cc(O)cc(O)c12`, the Potency entry in test [1], in test [2], in test [3] and in test [4] was “inactive” each time.
For `CN(C)C`, the Potency entry in test [1], in test [2], in test [3] and in test [4] was “inactive” in each case.
Regarding `Clc1ccc2c(c1)C(N1CCNCC1)=Nc1ccccc1O2`, the Potency entry in test [1], in test [2], in test [3] and in test [4] was “inactive” throughout.
Take `C(=C/c1ccccc1)/c1ccccc1`: the Potency entry in test [1], in test [2], in test [3] and in test [4] was “inactive” throughout.
Take `Oc1ccc2c(c1)-c1ccccc1C2`: the Potency result in test [1], in test [2], in test [3] and in test [4] was “inactive” throughout.
Consider `CCOC(=O)C(=O)CCc1ccccc1`, for which the Potency result in test [1], in test [2], in test [3] and in test [4] was “inactive” throughout.
